PLK1 PBD block: qHTS for Inhibitors of PLK1-PDB (polo-like kinase 1 - polo-box domain): Primary Screen; Plk1 PBD binding of FITC phosphopeptide, fluorescence polarization; Potency, µM, actives largely listed as inhibitors; 2.8% of 360,000 active; AID 720504, 2013; note: series mostly up to about 57 µM; nearly all actives have a fitted effect of over 65% in size
USP2a inh: qHTS Assay for Inhibitors of Ubiquitin-specific Protease USP2a Using CHOP2 as the Reporter; USP2 core, Ub-CHOP2 coupled fluorogenic reporter, 485/531; Potency, µM (highest dose often 38.3 µM), usual class: inhibitors; 0.01% of 330,000 active; AID 463254, 2010
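Deubiquitinase activity read as fluorescence (485/531 nm) after Ub-CHOP2 cleavage activates the enterokinase reporter on its substrate; USP2 core 10nM, Ub-CHOP2 and substrate 25nM each, 30min compound preincubation then 60min RT; data normalized to NEM, curves fitted.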
USP1 inh: Inhibitors of USP1/UAF1: Primary Screen; recombinant USP1/UAF1, Ub-Rhodamine cleavage fluorescence; AID 743255, 2014; Potency, µM (highest dose often 57.1 µM), most hits filed as inhibitors; 0.23% of 390,000 active; note: nearly all actives have a fitted effect of over 60% in size
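Step one: compound is pinned into 1nM USP1/UAF1 in HEPES pH 7.8 buffer with TCEP. Step two: 15 min room-temperature incubation. Step three: Ub-Rho (150nM final) starts cleavage, tracked by fluorescence over six one-minute reads.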
GALK inh: qHTS Assay for Inhibitors of Human Galactokinase (GALK); AID 1868, 2009; Purified GALK, Kinase-Glo residual ATP luminescence; 0.007% of 270,000 active; Potency, µM (highest dose often 57.5 µM), most hits filed as inhibitors; P51570
Target sequence (P51570 whole entry, looked up): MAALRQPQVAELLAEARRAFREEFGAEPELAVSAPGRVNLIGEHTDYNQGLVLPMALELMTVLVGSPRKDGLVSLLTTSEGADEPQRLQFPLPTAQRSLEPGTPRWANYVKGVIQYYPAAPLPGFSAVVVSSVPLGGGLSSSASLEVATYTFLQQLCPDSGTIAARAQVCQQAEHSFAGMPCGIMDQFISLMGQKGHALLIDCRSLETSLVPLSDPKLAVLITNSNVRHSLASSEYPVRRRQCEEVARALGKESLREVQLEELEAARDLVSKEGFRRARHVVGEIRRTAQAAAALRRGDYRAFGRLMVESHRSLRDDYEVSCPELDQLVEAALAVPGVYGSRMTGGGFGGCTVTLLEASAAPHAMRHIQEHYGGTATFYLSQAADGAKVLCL
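Quantitative HTS: GALK 5 nM, ATP 35 uM, galactose 100 uM, 1 h room temperature, then luciferase-based ATP detection.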
VDR inhibitor: Inhibitors of the vitamin D receptor (VDR): qHTS. VDR-SRC2-3 peptide fluorescence polarization, 2 h. Potency, µM, usual class: inhibitors. 0.93% of 400,000 active
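FP read-out; VDR + SRC2-3 coactivator peptide; 23 nl compound by pintool; 2 h RT incubation; reagents held at 4 deg C, protected from light.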
FBPA coupling cs: qHTS Assay for Inhibitors of Fructose-1,6-bisphosphate Aldolase from Giardia Lamblia: Coupling assay counterscreen; coupling enzyme system counterscreen, AmpLite Red fluorescence; activity change, negative = inhibition, % at 58.2 µM, hits read low; 0.67% of 290,000 active; AID 2472, 2010; in the data active = activity change below about -30%
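Counterscreen of the coupled detection system alone, without aldolase: glyceraldehyde-3-phosphate coupling enzymes plus AmpLite Red readout. Compounds at 57.5 uM final, 10 min RT preincubation, 20 min RT reaction, fluorescence 525/598 nm.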
A number is an active result; 0 = inactive; ? = inconclusive; - = no result shown. An excerpt weighted towards active compounds, which were near 3.2% of everything screened. Unless noted, calls come from the whole dose curve; as a rule, active = well fitted curve in the direction sought with a large enough effect; inconclusive = small, poorly fitted or top-dose-only effect, or another doubt; inactive = no such curve, though single readings can be large; an effect the other way counts as inactive or inconclusive.

SMILES	PLK1 PBD block	USP2a inh	USP1 inh	GALK inh	VDR inhibitor	FBPA coupling cs
NS(=O)(=O)c1ccc(CCNC(=O)c2ccncc2)cc1	0	0	0	0	0	0
CN(C(=S)NC(=O)C1CCCC1)c1ccccc1	30µM	-	0	-	-	-
CC1CCc2c(sc3ncnc(SCC(=O)Nc4ccc(C(=O)O)cc4)c23)C1 (centres undefined)	60µM	0	0	0	0	0
COC(=O)c1c(-c2ccc(OC)cc2)oc2ccc(-c3cc(OC)c(OC)c(OC)c3)cc12	0	-	?	-	0	-
Cc1cc(-c2nnc3sc(C4CCCCC4)nn23)n[nH]1	26.7µM	0	0	0	0	0
COc1ccc(N(CC(=O)Nc2c(C)cccc2C)S(=O)(=O)c2ccccc2[N+](=O)[O-])c(OC)c1	0	0	0	0	0	0
O=C(CCCc1nc(-c2ccc(Cl)cc2)no1)Nc1cccnc1	0	0	0	0	0	0
COc1cc(OC)c(NC(=O)CC(C)=O)cc1Cl	0	0	0	-	0	0
CC(C)CC(=O)N1CCN(c2ccc([N+](=O)[O-])cc2Cl)CC1	26.7µM	0	0	0	0	0
FC(F)(F)c1cccc(NCc2cn3cccnc3n2)c1	0	0	0	0	0	-52
COc1ccc(/C=C/C(=O)N/C(=C\c2ccco2)C(=O)NCCc2nc3ccccc3[nH]2)cc1	0	0	0	0	0	0
Cc1cc(O)c2ccccc2c1O	-	-	-	-	35.5µM	-
COc1cccc2cc(C(=O)N3CCC(C)CC3)c(=O)oc12	0	0	?	0	0	0
CCOc1cc(/C=C(/C#N)c2nc3ccccc3[nH]2)ccc1Oc1ccc([N+](=O)[O-])cn1	0	0	0	0	0	0
CC1=NN(c2ccc(Br)cc2)C(=O)/C1=C/c1ccc(-c2ccccc2C(=O)O)o1	12µM	0	0	0	?	0
CCC1CCc2c(sc(NC(=O)CSc3nc(-c4ccco4)cc(C(F)(F)F)n3)c2C#N)C1 (centres undefined)	24µM	0	0	0	0	0
O=C(Nc1nc2c(s1)CN(Cc1ccccc1)CC2)c1c(F)cccc1F	21µM	0	0	0	0	0
N#Cc1ccccc1OCC(=O)NC(N)=O	?	0	0	0	0	0
O=Nc1c(O)ccc2cc(S(=O)(=O)O)ccc12	0	-	?	-	79.4µM	-
Cc1csc(CNc2ncnc3ccc(-c4cccnc4)cc23)c1	-	0	-	-	0	-
CC(/C=C1\SC(=S)N(NC(=O)c2ccc(O)cc2)C1=O)=C\c1ccccc1	0	0	0	0	0	0
COC(=O)c1cn(C(C)C(=O)NCc2ccco2)c2ccccc12 (centres undefined)	0	0	0	0	0	0
COc1ccc(/C=C/C(=O)c2cc(F)ccc2OC(=O)c2ccc(OC)c(OC)c2)cc1OC	0	0	0	-	0	0
COc1cc(/C=C2/C(=O)NN(c3ccc(Cl)cc3)C2=O)cc(Br)c1O	?	0	?	0	71µM	0
C=CCOc1ccc(/C=C/C(=O)OCC(=O)NCC2CCCCC2)cc1	0	0	0	-	0	-
SMILES	PLK1 PBD block	USP2a inh	USP1 inh	GALK inh	VDR inhibitor	FBPA coupling cs
CC(C)C(NC(=O)C1CCC(C(C)(C)C)CC1)C(=O)NCCc1ccc(S(N)(=O)=O)cc1 (centres undefined)	0	0	0	0	0	0
COc1ccc(N2CC(O)=C(c3nc(-c4ccccc4)cs3)C2=N)cc1	13µM	0	0	0	?	0
O=C1CN(Cc2ccccc2)CC(=O)N1	0	-	0	-	0	-
CCOC(=O)c1cnc2c(cnn2C)c1Cl	0	0	0	0	0	0
CC1=C(c2ccc(Cl)cc2)[N+](=O)C(C)(C)N1[O-]	12µM	0	0	-	0	0
COCc1nnc(NS(=O)(=O)c2ccc(Cl)cc2)s1	0	0	0	0	0	0
CCC(=O)c1ccc(N2CCC(C)CC2)c(F)c1	0	0	0	0	0	0
Cc1cc(/C=C2\NC(=O)NC2=O)c(C)n1-c1ccc(N2CCOCC2)cc1	0	0	?	0	0	0
COc1cc(/C=C2\C(=N)N3N=C(S(=O)(=O)CC(C)C)SC3=NC2=O)ccc1OC(=O)c1ccco1	-	0	-	?	-	0
Cc1ccc(COc2ccccc2C(=S)N2CCCC2)cc1	?	0	?	0	0	0
COc1cc(NC(=S)NCCCN2CCOCC2)c(OC)cc1Cl	0	0	0	0	0	0
O=c1nc2s/c(=C\c3ccco3)c(=O)n2nc1Cc1ccc(F)cc1	0	0	0	0	?	0
O=C1Nc2ccccc2C(=O)N2CCCCC12 (centres undefined)	0	0	0	0	0	0
CCc1nc2c(OCC(=O)C(C)(C)C)cccn2c1N(C)C(=O)c1ccco1	0	-	-	-	-	-
Nc1c(N=Nc2ccc(-c3ccc(N=Nc4cc(S(=O)(=O)O)c5ccccc5c4N)cc3)cc2)cc(S(=O)(=O)O)c2ccccc12	-	-	-	-	28µM	0
C1=C(CCNc2nnnn2-c2ccccc2)CCCC1	21µM	0	0	0	?	0
NC(=O)C(Cc1ccccc1)N1C(=O)c2ccccc2C1=O (centres undefined)	0	0	0	0	0	0
C(=N\Nc1ccc(-n2ccnc2)nn1)/c1ccccc1	0	0	?	0	0	0
COc1cccc(/C=C2/C(=O)NN(c3ccc(Br)cc3)C2=O)c1O	7.5µM	0	0	0	?	0
COc1ccc(/C=C/C(=O)c2ccc(O)cc2O)cc1	-	-	-	-	?	0
COCCCNC(=O)CSc1nc2ccccc2c(=O)n1CCCN1CCCCC1	0	0	0	-	0	0
Cc1ccc2nsnc2c1S(=O)(=O)Nc1cccc2cccnc12	-	-	-	-	-	0
Cc1cccc(-c2nsc(SCC(=O)NCC3CCCO3)n2)c1 (centres undefined)	8.4µM	0	0	0	0	0
CCOC(=O)c1sc(NC(=O)/C=C/c2cnn(CC)c2C)c(C(=O)OCC)c1C	13.4µM	0	0	0	?	0
Cc1cccc(N2CCN(C(=O)C(C)C)CC2)c1C	29.9µM	0	0	0	0	0
CC1CC1C(=O)OCC(=O)Nc1ccccc1Oc1ccccc1 (centres undefined)	27µM	0	0	0	0	0
Cc1c(C(=O)N2CCC2)oc2c(F)cccc12	0	0	0	-	0	-

Screening data as filed in PubChem.
